The whole screen tested about 310,000 compounds, of which about 2,200 (0.71%) showed an effect of 50% or more. Effects have a minus sign here. Many of the other results were omitted from the sample, so strong results are more common in it than they were.
biological target: human ether-à-go-go-related gene (hERG) potassium channel (human, UniProt Q12809); test: primary screen, population patch clamp on CHO cells stably expressing hERG; higher = less effect of the substance
Sequence (Q12809 whole entry, looked up): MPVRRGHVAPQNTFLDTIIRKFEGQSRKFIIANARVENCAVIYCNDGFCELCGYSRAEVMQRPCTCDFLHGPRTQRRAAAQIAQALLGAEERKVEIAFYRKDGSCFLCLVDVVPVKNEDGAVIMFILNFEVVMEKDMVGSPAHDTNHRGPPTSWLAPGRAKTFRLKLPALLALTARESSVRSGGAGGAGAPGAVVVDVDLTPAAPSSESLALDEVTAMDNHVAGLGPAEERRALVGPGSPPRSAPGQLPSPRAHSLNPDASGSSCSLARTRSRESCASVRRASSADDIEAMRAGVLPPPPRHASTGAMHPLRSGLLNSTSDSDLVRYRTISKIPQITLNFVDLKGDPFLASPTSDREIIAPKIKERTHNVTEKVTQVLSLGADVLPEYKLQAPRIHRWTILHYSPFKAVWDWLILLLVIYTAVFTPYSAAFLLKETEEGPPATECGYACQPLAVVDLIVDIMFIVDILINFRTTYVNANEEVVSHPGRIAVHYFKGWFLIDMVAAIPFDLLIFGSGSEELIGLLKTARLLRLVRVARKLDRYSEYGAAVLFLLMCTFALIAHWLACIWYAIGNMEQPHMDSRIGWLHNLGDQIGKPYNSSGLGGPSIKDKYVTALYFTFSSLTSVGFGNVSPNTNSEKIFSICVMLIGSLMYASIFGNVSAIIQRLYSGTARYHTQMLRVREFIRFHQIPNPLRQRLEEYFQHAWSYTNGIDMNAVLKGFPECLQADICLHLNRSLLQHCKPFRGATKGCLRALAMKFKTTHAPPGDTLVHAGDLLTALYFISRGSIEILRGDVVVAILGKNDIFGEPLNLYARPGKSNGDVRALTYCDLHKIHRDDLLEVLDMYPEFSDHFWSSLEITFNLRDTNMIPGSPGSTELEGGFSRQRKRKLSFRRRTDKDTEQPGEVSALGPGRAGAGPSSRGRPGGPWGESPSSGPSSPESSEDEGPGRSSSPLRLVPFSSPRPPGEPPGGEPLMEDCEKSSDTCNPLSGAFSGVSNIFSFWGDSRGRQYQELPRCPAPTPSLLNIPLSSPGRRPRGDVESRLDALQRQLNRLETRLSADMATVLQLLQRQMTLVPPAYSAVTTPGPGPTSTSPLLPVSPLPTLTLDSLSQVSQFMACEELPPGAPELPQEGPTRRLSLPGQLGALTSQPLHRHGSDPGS

SMILES	hERG current change (%, negative = inhibition) at 1uM
COc1ccc(OCc2cc(C(=O)N(C)CC3CCCCO3)no2)c(Cl)c1 (centres unmarked)	-1.77%
CN(C(=O)c1ccc2c(c1)OCO2)C1CCCCC1	6.85%
CN1CCN(C(=O)/C(=C/c2ccccc2)c2ccccc2)CC1	-33.2%
CNC(=O)CSc1nc2cc(S(=O)(=O)Nc3ccccc3OC)ccc2o1	9.52%
CC[n+]1c(/C=C/C=C/c2ccc(N(C)C)cc2)sc2ccccc21.[O-][Cl+3]([O-])([O-])[O-]	-29%
Cc1[nH]c2ccccc2c1C(=O)/C=C/c1ccccc1Cl	14.6%
CC(=O)c1cccc(CN2CCC(n3nccc3NC(=O)c3ccc4c(c3)OCO4)CC2)c1	6.25%
Cc1ccc(C(C)C)c(OCC(=O)N2CCN(c3ncccn3)CC2)c1	10%
CCOC(=O)C1(Cc2cccc(OC)c2)CCCN(Cc2nccn2CC)C1 (centres unmarked)	-13.5%
Cc1cc([N+](=O)[O-])ccc1NC(=O)Nc1ccccc1F	13%
O=C(NCCN1C(=O)C2C3C=CC(C3)C2C1=O)Nc1ccccn1 (centres unmarked)	5.7%
CSc1ccc(CN(C)CC(=O)NCc2ccccc2)cc1	-11.1%
Nc1[nH]c(=O)nc(Nc2ccccc2)c1N=O	8.79%
CN(C)C(=S)NC(=O)C12CC3(C)CC(C)(CC(C)(C3)C1)C2	12.9%
Cc1ccc2c(c1)CCCN2C(=O)c1ccncc1	8.11%
CCc1ccc(-c2cc(C)no2)cc1S(=O)(=O)N1CCN(C(=O)c2ccco2)CC1	-4.73%
CCCCNC(=O)CCc1nc2cccnc2n1Cc1ccccc1	-34.7%
CCN(C(=O)CSc1n[nH]c(-c2cccs2)n1)C1CCS(=O)(=O)C1 (centres unmarked)	11.8%
COc1cccc(CNC(=O)Cc2nc3nc(C)cc(C)n3n2)c1	14.5%
Cc1ccc(NC(=O)Cc2ccc([N+](=O)[O-])cc2)c(Br)c1	5.32%
CCC(C)N1C(=O)CCC1C(=O)N1CCN(c2ccccc2F)CC1 (centres unmarked)	17%
O=C(O)c1cccc(NC(=S)NC(=O)c2cncc(Br)c2)c1	8.81%

SMILES	hERG current change (%, negative = inhibition) at 1uM
O=C(Nc1ccccc1)c1cc(S(=O)(=O)N2CCCCC2)ccc1N1CCOCC1	12.6%
COc1ccccc1N1CCN(S(=O)(=O)c2c(C)sc3ncn(CC(=O)NCCN(C)C)c(=O)c23)CC1	10.8%
CCOC(=O)C1CCN(C/C=C/c2ccccc2[N+](=O)[O-])CC1	-57%
CC(CCc1ccc(O)cc1)NCc1ccc(Br)cc1 (centres unmarked)	-66.8%
CCN(CC)CCSc1nnc2c3ccccc3n(Cc3ccccc3)c2n1	-73.4%
CCCN(CC(=O)Nc1ccccc1C)C(=O)C1CCN(c2ncnc3sc(C)c(C)c23)CC1	-56.5%
Cc1ccc(-c2sc(C)nc2CC(=O)O)cc1	7.75%
CC(C)=CCCC(C)CN1CCC(n2nccc2NC(=O)c2cccnc2)CC1 (centres unmarked)	-5.79%
O=C(/C=C/c1ccccc1)NC(=S)Nc1ncccn1	14.1%
CCOc1ccc(NC(=O)CN2CCN(CC(=O)Nc3ccc(C(N)=O)cc3)CC2)cc1	-36.9%
CCOc1nc(-c2ccccc2)ccc1-c1noc(-c2cccnc2)n1	7.07%
Cc1cc(O)c(C(C)C)cc1NS(=O)(=O)c1ccccc1	10.4%
Cc1ccccc1C(=O)c1cccn1CC(=O)NCCCN1CC(C)CC(C)C1 (centres unmarked)	-59%
Cc1ccccc1OCC(O)CN1CCN(c2ccc(Cl)cc2)CC1 (centres unmarked)	-58.2%
CN1CSC2=C(C#N)C(c3cccc(OCc4ccccc4)c3)CC(=O)N2C1 (centres unmarked)	4.22%
O=C(c1nc2ccccn2c1CN1CCC(Cc2ccccc2)CC1)N1CCCC1	-54.2%
O=S(=O)(c1ccc(Br)s1)N1CCN(c2ccnc3cc(Cl)ccc23)CC1	6.07%
Cc1cc(=O)[nH]c2ccc(S(=O)(=O)NC3CCCCC3)cc12	7.42%
Cc1ccc(C(=O)NC2CCN(CCCC(=O)c3ccc(F)cc3)CC2)cc1	-72.9%
O=C(CCC(=O)N1CCOc2ccccc21)NCCCN1CCN(Cc2ccccc2)CC1	-41.9%
Cc1nnc(NC(=O)CN2C(=O)c3ccccc3S2(=O)=O)s1	7.28%
O=C(Nc1cccc(Cl)c1N1CCCC1)c1ccc([N+](=O)[O-])o1	9.79%

SMILES	hERG current change (%, negative = inhibition) at 1uM
CCOC(=O)c1cccc(Nc2ncnc3ccc(C)cc23)c1	-3.73%
Cc1cc(NCCN2CCOCC2)c2ccc3ccccc3c2n1	-58.3%
CC(=O)Nc1ccc(S(=O)(=O)Nc2ccc(S(=O)(=O)N3CCCC3)cc2)cc1	4.58%
COc1ccc(-c2cc(C)no2)cc1S(=O)(=O)N(C)c1cccc(C)c1	-62.5%
CCN1CCN(S(=O)(=O)c2ccc(Cl)c(C(=O)NC(C)c3ccccc3Cl)c2)CC1 (centres unmarked)	5.99%
COc1ccc(CCn2c(=N)c(S(=O)(=O)c3ccccc3)cc3c(=O)n4ccccc4nc32)cc1	10.8%
Cc1ccc(NC(=S)N2CCN(c3ccccn3)CC2)c(C)c1	12.7%
Cc1sc2nc(C(C)C)nc(SCC(=O)N3CCN(C(=O)c4ccco4)CC3)c2c1C	-41.5%
COc1ccc(-n2c(SCC(=O)N/N=C/c3ccccc3OCC(=O)O)nc3ccccc3c2=O)cc1	11.6%
Cc1ccc2nc3c(cc(C(=O)NC4CCCCC4)c(=N)n3C3CCCCC3)c(=O)n2c1	-72.7%
Cl.O.O=c1c2ccccc2nc2n1CC/C2=C/N1CCN(c2cccc(C(F)(F)F)c2)CC1	5.54%
O=C(Nc1cc(SCC(O)CO)cc([N+](=O)[O-])c1)c1ccc(-n2cnnn2)cc1 (centres unmarked)	17.4%
O=C(Nc1ccc(Cl)cc1)c1cncs1	11.3%
CC1(C)OC(=O)C(=CNc2ccccc2)C(=O)O1	2.21%
c1ccc(NC2=NCCCCS2)cc1	-9.85%
O=C1CC2(CCN(C(=O)c3cccc(Cl)c3)CC2)Oc2ccccc21	-46.6%
COC(=O)c1cc(Br)c(=O)n(-c2ccc(F)cc2)c1	-70.1%
COc1cc([N+](=O)[O-])ccc1NC(=S)NCc1ccccn1	8.38%
O=C(NC1CCCN(Cc2ccc(Cl)cc2)C1)c1cccc(F)c1 (centres unmarked)	-18.6%
CN(C/C=C/c1ccccc1[N+](=O)[O-])Cc1ccccc1	-8.37%
CC[n+]1c(/C=C/C=C/N(C(C)=O)c2ccccc2)sc2ccccc21.[I-]	-52.2%
O=S(=O)(c1ccc(Cl)cc1)N1CCC2(CC1)OCCO2	2.73%

SMILES	hERG current change (%, negative = inhibition) at 1uM
NC(=O)C1CCCc2c1n(Cc1ccccc1)c1ccccc21 (centres unmarked)	9.63%
NCCCC[C@H]1CN=C(N)N1CCc1cccc2ccccc12	9.97%
O=C1Nc2c(c(=O)[nH]c(=O)n2Cc2ccccc2)C1(NS(=O)(=O)c1ccccc1)C(F)(F)F (centres unmarked)	14.5%
COc1ccccc1N(CC(=O)NC1CCCC1)C(=O)CCC(=O)Nc1cc(C)on1	8.06%
CC(C)Cc1ccc(CN2CCCC(NC(=O)c3ccoc3)C2)cc1 (centres unmarked)	-7.26%
CCC1CCCN1Cn1cnc2c([nH]c3ccc(Cl)cc32)c1=O (centres unmarked)	-70.9%
CCCNC(=O)N1[C@H]2CC[C@@H]1C(C(=O)OC)=C(c1ccc3ccccc3c1)C2	4.04%
Cn1c(SCC(=O)NC2CCS(=O)(=O)C2)nnc1-c1ccco1 (centres unmarked)	10.3%
CCC(=O)Nc1ccc2oc(-c3ccccc3Br)nc2c1	9.07%
CCOc1ccc(N(CC(=O)Nc2ccc(F)c(F)c2)S(=O)(=O)c2c(C)noc2C)cc1	2.37%
COc1ccc(NC(=O)CNS(=O)(=O)c2ccc3nc(C)sc3c2)c(OC)c1	1.77%
c1ccc(SCCOCCN2CCc3ccccc3C2)cc1	-62.7%
Cc1ccc(C(=O)N/C(=C\c2cccs2)C(=O)N2CCCCCC2)cc1	-19.3%
CCn1ccnc1CN1CCN(CC=C(C)C)C(CCO)C1 (centres unmarked)	9.77%
Cc1ccc(NC(=O)CN2CCC(NC(=O)c3cccc(F)c3)CC2)cc1C	-13.4%
Cc1ccc2nc(SCC(=O)NCc3ccco3)nc(=O)n2c1	11.3%
Cc1ccc(NS(=O)(=O)c2cc(NC(=O)c3cc4c(s3)CCCC4)ccc2C)c(C)c1	7.78%
CCOC(=O)N1CCN(C(=O)C2CCN(C(=O)c3ccc([N+](=O)[O-])cc3)CC2)CC1	-26.9%
O=C(CNc1ccc(F)cc1)N/N=C/c1c(O)ccc2ccccc12	6.94%
Cc1ccc(C(=O)N/C(=C/c2ccc(-c3ccc([N+](=O)[O-])cc3)o2)C(=O)NCCCN(C)C)cc1	-78%

Source: article PMC4336329 (PLoS ONE, 2015)
